Assay outcomes from PubChem BioAssay.
hcDAF-12 act: H. contortus DAF-12 nuclear receptor activators, primary screen, cell-based, luminescence, HEK293, lit1-tk-luc reporter | 370,000 compounds, 1.4% hits | activation, % at 6.8 µM | AID 652067, 2013 | HEK293 hcDAF-12 lit1-tk-luc reporter; 0% DMSO, 100% Δ7-dafachronic acid;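 active means activation above the mean of all tested compounds plus 3 SD, cut at about 5.5% in these data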
DAX1 inh-1: DAX1 (NR0B1) inhibitors, primary screen, cell-based, HEK293, Gal4-DAX1, luciferase luminescence. Nuclear receptor subfamily 0 group B member 1 (Homo sapiens), P51843. HEK293 Gal4-DAX1 luciferase reporter. inhibition, % at 6.75 µM. 340,000 compounds, 0.99% hits;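 active means inhibition above the mean over all tested compounds plus 3 SD, cut at about 4.2% in these data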;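 further: inhibition shows as a rise in luminescence from relieved DAX1 repression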
Target sequence (P51843 207-470 limits assumed): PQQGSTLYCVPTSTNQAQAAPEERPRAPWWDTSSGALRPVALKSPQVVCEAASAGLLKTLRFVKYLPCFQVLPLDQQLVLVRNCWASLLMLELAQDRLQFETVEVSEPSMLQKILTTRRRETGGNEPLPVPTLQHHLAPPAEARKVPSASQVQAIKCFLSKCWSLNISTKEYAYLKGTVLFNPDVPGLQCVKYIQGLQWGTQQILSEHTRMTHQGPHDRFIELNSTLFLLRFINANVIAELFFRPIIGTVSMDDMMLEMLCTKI
AHR act: AHR activators, primary screen, cell-based, luminescence, luciferase reporter, human; Aryl hydrocarbon receptor (Homo sapiens), P35869; AHR-responsive luciferase reporter cells; activation, % at 5 µM; 320,000 compounds, 2.5% hits; in the data active means activation above about 47%
ssDAF-12 act: S. stercoralis DAF-12 nuclear receptor activators, primary screen, cell-based, luminescence, HEK293, GRIP1 co-expression, lit1-tk-luc; activation, % at 6.8 µM; AID 652126, 2013; 370,000 compounds, 1% hits; HEK293 ssDAF-12/GRIP1 lit1-tk-luc reporter; % of 3 µM dafachronic acid response;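 active means activation above the mean over all tested compounds plus 3 SD, cut at about 0.9% in these data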
DAX1 inh-2: DAX1 (NR0B1) inhibitors on StAR promoter, primary screen, cell-based, luminescence, SF-1 (NR5A1), full-length DAX-1; HEK293T StAR-luciferase reporter, SF-1/DAX-1 repression relief; inhibition, % at 6.8 µM; 370,000 compounds, 1.1% hits; AID 652010, 2013;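 active means inhibition above the mean over all tested compounds plus 3 SD, cut at about 3.6% in these data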;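 further: higher inhibition means more luminescence from relief of DAX-1 repression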
hgDAF-12 ag: H. glycines DAF-12 receptor agonists, primary screen, cell-based, luminescence, HEK293, GAL4 fusion, UAS-luciferase | 370,000 compounds, 1.8% hits | HEK293 GAL4-hgDAF12 UAS-luciferase reporter, agonist luminescence; normalized to butyrate control | activation, % at 6.8 µM;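 active means activation above a cutoff set at the mean of all screened compounds plus 3 SD, cut at about 10% in these data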
LXR ag: LXR agonists, Gal4 luciferase reporter, confirmation, counter-screen for hcDAF-12 agonist project, cell-based, luminescence, HEK293, H. contortus campaign; shares compounds with hcDAF-12 act; HEK293 Gal4-LXR tk-luc reporter, 24 h; normalized: DMSO 0%, positive control 100%; activation, % at 6.8 µM; 3,400 tested, under 10 active;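 active means mean percent activation of the reporter above a cutoff set as the average over tested compounds plus their standard deviation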
hcDAF12 conf: H. contortus DAF-12 receptor agonists, confirmation, cell-based, luminescence, HEK293, lit1-tk-luc, triplicate | shares compounds with hcDAF-12 act | HEK293 hcDAF-12 lit1-tk-luc reporter; % of Δ7-dafachronic acid response | activation, % at 6.8 µM | 3,400 compounds, 61% hits;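 active means mean activation across triplicate tests above the threshold derived from the earlier primary screen, cut at about 5.5% in these data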
A number is an active result; n = inactive; x = not tested or not shown. Only some compounds are listed: those with a hit (about 5.7% of all), similar ones and a draw of the others.

SMILES | hcDAF-12 act | DAX1 inh-1 | AHR act | ssDAF-12 act | DAX1 inh-2 | hgDAF-12 ag | LXR ag | hcDAF12 conf
COc1ccc(CCNC(=O)c2ccc3nc[nH]c3c2)cc1 | n | n | n | n | n | n | x | x
O=C(NCc1ccc2c(c1)OCO2)NC12CC3CC(CC(C3)C1)C2 | n | n | n | n | n | n | x | x
CC(=O)N(Cc1ccc(Br)cc1)c1cccc(C)c1C | n | n | n | n | n | n | x | x
Cc1ccc(/C=C/c2nc3ccccc3[nH]2)o1 | 8.3 | n | n | n | n | n | n | 8.4
COc1ccccc1C(=O)NNC(=O)c1ccc(F)cc1 | 9.3 | n | n | n | n | n | n | 6.8
CCOC(=O)c1ccc(S(=O)(=O)Nc2cc(C(C)(C)C)no2)cc1 | n | n | n | n | n | n | x | x
Cc1ccc2nc(SCCCCOc3ccccc3)[nH]c2c1 | x | n | n | x | x | x | x | x
COC(=O)c1ccc(N2CCN(S(=O)(=O)c3ccc(C)cc3)CC2)c([N+](=O)[O-])c1 | n | n | n | n | n | n | x | x
Cc1cccc(/C=N/c2sc3c(c2C#N)CCN(Cc2ccccc2)C3)c1O | 14 | n | n | n | n | n | n | 6.7
COc1ccc(Cl)cc1S(=O)(=O)N1CCN=C1C | 12 | n | n | 1.6 | n | n | n | n
CCCCN(CC)CCNC(=O)c1cc2c(-c3ccc(Cl)cc3)nn(C)c2s1 | 10.3 | n | n | 1.3 | n | n | n | 10.8
CCCN(CCC)CCNC(=O)c1cc2c(-c3ccc(Cl)cc3)nn(C)c2s1 | 10.6 | n | n | n | n | n | n | 12.7
C/C(=N/NC(=O)c1cccs1)c1cccs1 | 6.9 | 7.1 | n | n | n | 13 | n | n
Cc1c(CCC(=O)NCC(=O)O)c(=O)oc2cc3occ(-c4ccccc4)c3cc12 | n | n | x | n | n | n | x | x
COc1ccccc1N1CCN(CC(O)COc2ccc3c(C)cc(=O)oc3c2)CC1 (configuration not stated) | n | n | n | n | n | n | x | x
Nc1[nH]c2cc(C(F)(F)F)ccc2c1C(=O)NCc1ccc(F)cc1 | 7.0 | x | x | n | n | n | n | n
CSc1nsc(NN)n1 | 7.7 | n | x | n | n | 11 | n | n
Nc1cccc(C2=Nc3cccc4cccc(c34)N2)c1 | 8.5 | n | n | n | n | n | n | 5.7
O=C(NCCc1ccc2c(c1)OCCO2)c1ccc([N+](=O)[O-])cc1Cl | n | n | n | n | n | n | x | x
CCOC(=O)/C(C#N)=C/c1c[nH]c2ccccc12 | 9.0 | n | n | n | n | n | n | n
Nc1cc2nn(-c3ccccc3)nc2cc1Cl | 14 | n | x | 3.4 | 4.4 | 22 | n | 17
CCOC(=O)c1[nH]c2ccccc2c1NC(C)=O | n | n | n | n | n | n | x | x
O=C(Nc1nc2ccccc2[nH]1)Nc1ccccc1F | 24 | n | 48 | 4.8 | n | 22 | n | 20
O=C(NCC1CCCO1)c1cc2c(s1)CCC2 (configuration not stated) | 7.7 | n | n | n | n | n | n | n
O=C(NC(=S)Nc1cccnc1Cl)c1ccco1 | n | n | n | n | n | n | x | x
SMILES | hcDAF-12 act | DAX1 inh-1 | AHR act | ssDAF-12 act | DAX1 inh-2 | hgDAF-12 ag | LXR ag | hcDAF12 conf
COC(=O)[C@]12C=CCN1[C@@H](c1ccc(Cl)cc1)c1c(c3ccccc3n1S(=O)(=O)c1ccc(C)cc1)C2 | n | x | x | n | n | n | x | x
COc1ccccc1-c1nnc(SC/C(O)=C(\C#N)c2nc3ccccc3[nH]2)n1C1CCCCC1 | n | n | n | n | n | n | x | x
CC(Oc1ccc(Cl)cc1Cl)C(=O)NCCCn1ccnc1 (configuration not stated) | n | n | n | n | n | n | x | x
c1ccc2c(C3=NNC(=NC4CCCCC4)SC3)c[nH]c2c1 | 9.3 | n | 57 | 1.5 | n | n | n | n
COCC(C)NC(=O)c1ccccc1[N+](=O)[O-] (configuration not stated) | n | n | n | n | n | n | x | x
Cc1ccc(-c2cc(=O)c3cc(C)ccc3[nH]2)cc1 | 7.0 | n | n | n | n | n | n | 7.0
CC1=C(C(=O)Nc2ccc(C)cc2)C(c2ccco2)NC(=O)N1 (configuration not stated) | n | n | n | n | n | n | x | x
Oc1ccc(-c2cn3cc(C(F)(F)F)ccc3n2)cc1 | 7.7 | n | n | n | n | 12 | n | 9.0
CC(=O)Nc1nc(-c2ccc(Cl)cc2)nc(C)c1C(C)=O | 6.6 | n | 73 | 4.1 | n | n | n | n
Cc1cc(C)c(S(=O)(=O)/N=C2\C=C(NS(=O)(=O)c3ccccc3)C(=O)c3ccccc32)c(C)c1 | 8.0 | n | n | 0.9 | n | n | n | n
NC1=NC(=O)/C(=C\c2ccc(-c3ccc(Cl)cc3)o2)S1 | 6.5 | n | 51 | 0.9 | n | n | n | 7.7
Cc1ccccc1-c1ccc(C(=O)Nc2cccc(F)c2)o1 | 7.3 | n | n | n | n | n | n | 5.7
COc1ccccc1C(=O)NNC(=O)C1CC=CCC1 (configuration not stated) | 7.2 | n | n | 4.0 | n | n | n | 7.2
CC(=O)NC(c1cccc(F)c1)c1nc(-c2ccccc2C)cs1 (configuration not stated) | n | x | x | n | n | n | x | x
Cc1cc2cc(OCC(=O)O)ccc2n1C | n | n | n | n | n | n | x | x
COc1cc(/C=N/Nc2nc3ccccc3o2)cc(OC)c1O | n | n | n | n | n | n | x | x
COc1ccc2c(c1)C1=NN(/C(C)=C/C(C)=O)C(c3ccc(F)cc3)C1CC2 (configuration not stated) | 9.5 | n | 69 | 1.3 | n | n | n | 5.7
CCN(CC)CCn1nc2c3c(cccc3c1=O)-c1ccccc1-2 | 11 | n | n | 23 | n | n | n | 9.5
Cc1ccc2nc3c(cc(C(=O)NCc4ccccc4)c(=N)n3CCCn3ccnc3)c(=O)n2c1 | n | n | x | n | n | n | x | x
CCC(=O)Nc1cccc(-n2nnnc2SCC(=O)N(C(C)C)C(C)C)c1 | n | n | n | n | n | n | x | x
Nc1cc(S(=O)(=O)Nc2ccccc2Cl)ccc1N1CCCCC1 | n | n | n | n | n | n | x | x
CCCCN(C)CCCNC(=O)c1ccc2c(c1)N(CC)C(=O)c1ccccc1S2=O (configuration not stated) | n | n | n | n | n | n | x | x
